In the library only some 6.7% were active in any assay of this set; here they are far more common.
Pf Dd2 growth = inhibitors of Plasmodium falciparum Dd2 growth. P. falciparum Dd2 growth, SYBR Green, 72 h; active compounds read low. activity change, % at 10 µM. hit rate 2.3% among 94,000; in the data active = activity change below about -80%; inconclusive = no clear call, values can overlap the other calls
T cruzi growth-1 = T. cruzi proliferation inhibition; T. cruzi beta-gal in NIH3T3, GalScreen luminescence, 90 h; hit rate 5.9% among 77,000; inhibition, % at 8.34 µM;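 active = mean inhibition above about 93%, with at least 55% of replicates each passing it, limit read from the data, passing the limit was not always enough; inconclusive = only one of those two conditions holds; inactive = neither condition holds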
C diff HTS = C. difficile growth inhibition; Clostridium difficile clinical isolate growth, OD600, 24 h; active compounds read low; growth activity, negative = inhibition, % at 16 µg/mL (by protocol); hit rate 0.25% among 86,000; AID 1259249;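 active = mean growth activity at or below -80% and every replicate also at or below -80%; inconclusive = mean at or below -80% but some replicate above -80%; inactive = mean growth activity above -80%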
T cruzi growth-2 = Trypanosoma cruzi proliferation inhibition. shares compounds with T cruzi growth-1. T. cruzi beta-gal in NIH3T3, GalScreen luminescence, 90 h. inhibition, % at 8.35 µM. hit rate 72% among 5,600. AID 651739;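 active = mean replicate inhibition above about 95% and at least 55% of replicates individually reaching it, limit read from the data; inconclusive = only one of the two criteria is met; inactive = neither criterion is met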
T cruzi growth-3 = blocks T. cruzi growth in NIH3T3 host cells; shares compounds with T cruzi growth-1; hit rate 21% among 5,600; inhibition, % at 2.09 µM; T. cruzi beta-gal in NIH3T3, GalScreen luminescence, 90 h; AID 651740;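 active = mean inhibition above about 95%, with at least 55% of replicates also reaching it, limit read from the data; inconclusive = meets just one of the two conditions; inactive = meets neither condition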
3T3 cytotox = kills mouse NIH/3T3 fibroblasts | hit rate 14% among 5,600 | shares compounds with T cruzi growth-1 | NIH/3T3 viability, CellTiter-Glo ATP luminescence, 90 h | cytotoxicity (signal decrease), % at 8.35 µM | AID 651742;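 active = mean signal decrease across replicates above about 35% based on untreated-well scatter, with enough replicates individually passing, limit read from the data; inconclusive = no rule stated though some were filed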
3T3 cytotox 2 = cytotoxicity in mouse NIH/3T3 fibroblasts; inhibition, % at 24.9 µM; hit rate 56% among 5,600; NIH/3T3 viability, CellTiter-Glo ATP luminescence, 90 h; shares compounds with T cruzi growth-1; AID 651744;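 active = mean loss of cell viability signal at or above a set limit, and enough replicates individually reaching it; inconclusive = meets only the mean limit or only the replicate share; inactive = meets neither condition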
Of the large screens only hits and unclear results are named; the others gave an inactive call (follow-up assays come after a bar, where shown).

C[C@@H]1CN([C@@H](C)CO)C(=O)c2cc(NC(=O)C3CC3)ccc2O[C@@H]1CN(C)Cc1ccc2c(c1)OCO2	none
N#C[C@@H]1[C@@H](c2ccc(-c3ccncc3)cc2)[C@@H](CO)N1C(=O)Cc1ccccc1	T cruzi growth-1 inconclusive | T cruzi growth-2 inactive | T cruzi growth-3 inactive | 3T3 cytotox inactive | 3T3 cytotox 2 28
COc1ccc(S(=O)(=O)Nc2ccc3c(c2)C(=O)N([C@@H](C)CO)C[C@H](C)[C@@H](CN(C)C(=O)Nc2cccc4ccccc24)OCCCC[C@H](C)O3)cc1	none
O=C(Nc1cc(F)ccc1F)N1C[C@H]2[C@@H](c3ccccc31)[C@@H](CO)N2Cc1ccncc1	none
O=C(C1CCC1)N1CCCCN2[C@H](CO)[C@@H](c3ccc(-c4cccc(F)c4)cc3)[C@H]2C1	none
O=C(O)[C@@H]1[C@@H](CO)[C@@H]2Cn3c(ccc(C4=CCCCC4)c3=O)[C@@H]2N1Cc1ccccc1F	none
C[C@@H]1CN([C@@H](C)CO)S(=O)(=O)c2ccc(-c3ccncc3)cc2O[C@H]1CN(C)Cc1ccccc1	T cruzi growth-1 inconclusive | T cruzi growth-2 inactive | T cruzi growth-3 99 | 3T3 cytotox 76 | 3T3 cytotox 2 96
C[C@H]1CN([C@@H](C)CO)S(=O)(=O)c2ccc(-c3cncnc3)cc2O[C@@H]1CN(C)Cc1ccccc1	T cruzi growth-1 106.2 | T cruzi growth-2 inconclusive | T cruzi growth-3 100.4 | 3T3 cytotox inactive | 3T3 cytotox 2 31.0
C/C=C/c1ccc([C@H]2[C@@H](CO)N3CCCCN(C(=O)Nc4ccccc4F)C[C@H]23)cc1	T cruzi growth-1 97 | T cruzi growth-2 100 | T cruzi growth-3 inactive | 3T3 cytotox inactive | 3T3 cytotox 2 70
CCN1[C@H](C(=O)Nc2ccccc2)[C@@H](CO)[C@@H]2Cn3c(ccc(-c4ccncc4)c3=O)[C@@H]21	none
O=C(C[C@@H]1C[C@@H]2c3cc(NC(=O)Nc4ccccc4)ccc3O[C@@H]2[C@H](CO)O1)NCC1CC1	T cruzi growth-1 102 | T cruzi growth-2 inactive | T cruzi growth-3 inactive | 3T3 cytotox inactive | 3T3 cytotox 2 inactive
COc1ccccc1-c1ccc2c(c1)O[C@@H](CN(C)S(=O)(=O)c1ccccc1)[C@@H](C)CN([C@@H](C)CO)S2(=O)=O	T cruzi growth-1 80 | T cruzi growth-2 101 | T cruzi growth-3 99 | 3T3 cytotox inconclusive | 3T3 cytotox 2 42
O=C(C[C@@H]1C[C@H]2c3cc(NC(=O)c4ccc5c(c4)OCO5)ccc3O[C@H]2[C@H](CO)O1)NCc1ccc(Oc2ccccc2)cc1	T cruzi growth-1 113 | T cruzi growth-2 103 | T cruzi growth-3 inactive | 3T3 cytotox 69 | 3T3 cytotox 2 51
C[C@H](CO)N1C[C@H](C)[C@H](CN(C)CC2CC2)OCCCC[C@H](C)Oc2ccc(NC(=O)C3CCCCC3)cc2C1=O	none (no result: T cruzi growth-1)
C[C@H]1CN([C@@H](C)CO)C(=O)CCCn2cc(nn2)CO[C@H]1CN(C)Cc1cccc(O)c1	none
CCc1cnc(N2[C@H](C#N)[C@@H](c3ccccc3)[C@@H]2CO)s1	none
COc1ccc(-c2ccc3c(c2)O[C@H](CN(C)CC2CCOCC2)[C@@H](C)CN([C@@H](C)CO)S3(=O)=O)cc1	none
CN1C(=O)c2cc(NC(=O)c3cccs3)ccc2OC[C@H]2O[C@@H](CC(=O)Nc3ccc4c(c3)COC4)CC[C@@H]21	none (no result: T cruzi growth-1)
C[C@@H]1CN([C@H](C)CO)C(=O)c2cccc(NC(=O)NC3CCCCC3)c2O[C@@H]1CN(C)C	none (no result: T cruzi growth-1)
C[C@@H]1CN([C@@H](C)CO)C(=O)c2cccc(NC(=O)c3nc4ccccc4s3)c2O[C@H]1CN(C)Cc1ccc(-c2ccccc2)cc1	none
CNC[C@@H]1OCCCC[C@H](C)Oc2ccc(NS(=O)(=O)c3ccc(C)cc3)cc2C(=O)N([C@H](C)CO)C[C@H]1C	none
C[C@@H]1CN([C@@H](C)CO)S(=O)(=O)c2ccc(C#CC3CC3)cc2O[C@@H]1CN(C)S(C)(=O)=O	none (no result: T cruzi growth-1)
C[C@H]1CN([C@@H](C)CO)C(=O)c2cccc(NS(=O)(=O)c3ccccc3)c2O[C@@H]1CN(C)Cc1ccc(C(=O)Nc2ccccc2N)cc1	none (no result: T cruzi growth-1)
COc1ccc(S(=O)(=O)N(C)C[C@@H]2Oc3ncc(-c4ccncc4)cc3C(=O)N([C@H](C)CO)C[C@H]2C)cc1	none
COc1ccccc1-c1ccc2c(c1)O[C@H](CN(C)S(=O)(=O)c1ccc(F)cc1)[C@H](C)CN([C@@H](C)CO)S2(=O)=O	T cruzi growth-1 99 | T cruzi growth-2 95 | T cruzi growth-3 inactive | 3T3 cytotox inactive | 3T3 cytotox 2 47
Cc1ccc(S(=O)(=O)N(C)C[C@H]2OCCCC[C@H](C)Oc3ccc(NS(=O)(=O)c4ccc(F)cc4)cc3C(=O)N([C@H](C)CO)C[C@H]2C)cc1	T cruzi growth-1 116 | T cruzi growth-2 98 | T cruzi growth-3 inactive | 3T3 cytotox inactive | 3T3 cytotox 2 40
COc1ccc(S(=O)(=O)Nc2ccc3c(c2)C(=O)N([C@@H](C)CO)C[C@@H](C)[C@@H](CN(C)C(=O)Nc2cccc4ccccc24)OCCCC[C@@H](C)O3)cc1	none (no result: C diff HTS)
C[C@@H]1CCCCO[C@H](CN(C)C(=O)Nc2ccc(C(F)(F)F)cc2)[C@H](C)CN([C@H](C)CO)C(=O)c2cc(NS(=O)(=O)c3cccs3)ccc2O1	Pf Dd2 growth -84, T cruzi growth-1 98 | T cruzi growth-2 103 | T cruzi growth-3 112 | 3T3 cytotox inactive | 3T3 cytotox 2 inactive
C[C@@H]1CN([C@H](C)CO)S(=O)(=O)c2ccc(/C=C/c3ccccc3)cc2O[C@@H]1CN(C)C(=O)Nc1cc(F)ccc1F	none (no result: T cruzi growth-1)
CC(C)CC#Cc1ccc([C@H]2[C@@H](CO)N3CCCCN(S(=O)(=O)Cc4ccccc4)C[C@H]23)cc1	T cruzi growth-1 103 | T cruzi growth-2 98 | T cruzi growth-3 108 | 3T3 cytotox inactive | 3T3 cytotox 2 108
CCc1csc(N2[C@H](C#N)[C@@H](c3ccc(-c4ccc(F)cc4)cc3)[C@@H]2CO)n1	none
C[C@@H]1CCCCO[C@@H](CN(C)C(=O)Nc2ccc3c(c2)OCO3)[C@H](C)CN([C@@H](C)CO)C(=O)c2cc(NC(=O)Nc3ccc(F)cc3)ccc2O1	none
C[C@H](CO)N1C[C@H](C)[C@@H](CN(C)S(=O)(=O)c2ccccc2)OCc2ccccc2-c2c(n(C)c3ccccc23)C1=O	none (no result: C diff HTS)
O=C(N[C@H]1CC[C@@H](CCNS(=O)(=O)c2cccc(Cl)c2)O[C@H]1CO)c1ccncc1	none (no result: C diff HTS)
O=C(Nc1ccccc1F)N1CCCCN2[C@H](CO)[C@@H](c3ccc(C4=CCCC4)cc3)[C@@H]2C1	none
C[C@H]1CN([C@@H](C)CO)C(=O)c2cccc(N(C)C)c2O[C@@H]1CN(C)Cc1ccc(Cl)c(Cl)c1	T cruzi growth-1 100 | T cruzi growth-2 108 | T cruzi growth-3 inactive | 3T3 cytotox inactive | 3T3 cytotox 2 103

Assay outcomes: PubChem, Broad Institute
